The text below walks through data of PubChem BioAssay (EPA / NIEHS).

Results filed as inconclusive are left out. Calls of active or inactive are those of the source. The calls were made as follows, unless noted: active = hit-call score of the fitted dose curve at least 0.9, where 1 is the maximum; inactive = score below 0.9.

Experiment [1] has as its target Paired box protein Pax-6 (Homo sapiens) (UniProt P26367). Description: ATG_Pax6_CIS: Attagene CIS-FACTORIAL HepG2 Assay for human Paired Box 6 (PAX6) (AID 2282956). The note with it: HepG2 CIS-FACTORIAL PAX6 reporter transcription, RNA readout; actives raise or lower the signal. In short, it runs like this:
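DMSO-referenced bidirectional fits of reporter mRNA fluorescence; HepG2 with transient cis-promoter MRTUs, 24 h post-dose, RT-PCR plus capillary electrophoresis detection.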

Experiment [2] is described as follows: ATG_PPRE_CIS: Attagene CIS-FACTORIAL HepG2 Assay for human Peroxisome Proliferator-activated Response Element (PPRE) (AID 2282958). The note with it: HepG2 PPRE cis-element reporter, Attagene transcription factor profiling; actives raise or lower the signal. In short, it runs like this: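 After human HepG2 hepatoma cells were transiently transfected with cis-promoter reporter constructs, they were exposed to test chemicals for 24 hours. Reporter RNA was then reverse-transcribed, PCR-amplified, FAM-labeled, HpaI-digested and quantified by capillary electrophoresis.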

Experiment [3] in a line: ATG_RORE_CIS: Attagene CIS-FACTORIAL HepG2 Assay for human RAR-related Orphan Receptor Element (RORE) (AID 2282959). The following applies: HepG2 Attagene cis-factorial RORE reporter, mRNA; actives raise or lower the signal. In short, it runs like this: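 Measured here: transcript induction of a cis-regulated reporter in HepG2 cells transiently transfected via FuGene 6. After 24 h, RNA was processed by RT-PCR and fluorescent capillary electrophoresis; DMSO defined baseline activity.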

Experiment [4] in a line: ATG_Sox_CIS: Attagene CIS-FACTORIAL HepG2 Assay for human SRY-box transcription factor (SOX) (AID 2282960). The note with it: HepG2 Attagene cis-factorial SOX reporter, mRNA; actives raise or lower the signal. In short, it runs like this: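 Using transiently transfected HepG2 cells, reporter transcription driven by cis elements was assessed 24 h after dosing. Signal was fluorescence of capillary-separated RT-PCR products, with DMSO defining baseline activity.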

A short description of experiment [5]: ATG_SREBP_CIS: Attagene CIS-FACTORIAL HepG2 Assay for human Sterol Regulatory Element Binding (SREBP) (AID 2282962). The following applies: HepG2 Attagene cis-factorial SREBP reporter, mRNA; actives raise or lower the signal. In short, it runs like this: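 In this cis-format assay, HepG2 liver cells express reporters controlled by promoter elements responsive to native transcription factors. Exposure lasts 24 h; reporter mRNA fluorescence from capillary electrophoresis gives the signal, fitted bidirectionally against DMSO.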

The target in experiment [6] is Signal transducer and activator of transcription 3 (Homo sapiens) (UniProt P40763). Description: ATG_STAT3_CIS: Attagene CIS-FACTORIAL HepG2 Assay for human Signal Transducer and Activator of Transcription 3 (STAT3) (AID 2282963). The following applies: HepG2, Attagene cis-factorial STAT3 reporter transcription; actives raise or lower the signal. In short, it runs like this:
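Uses human liver HepG2 transiently carrying cis-regulated reporter transcription units. Following 24 h dosing, reporter mRNA induction was detected by RT-PCR and capillary electrophoresis, analysed bidirectionally versus DMSO.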

Experiment [7] is described as follows: ATG_TA_CIS: Attagene CIS-FACTORIAL HepG2 Assay for human TA Basal Promoter (AID 2282964). The note with it: HepG2 Attagene CIS-factorial TA basal promoter reporter; actives raise or lower the signal. In short, it runs like this: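 Transient MRTU transfection of HepG2 preceded 24 h compound exposure. Reporter mRNA levels were then read by RT-PCR with capillary electrophoresis, and this background-control endpoint was fitted bidirectionally to DMSO.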

A short description of experiment [8]: ATG_TCF_b_cat_CIS: Attagene CIS-FACTORIAL HepG2 Assay for human T-Cell-Factor with beta-catenin (TCF/b-cat) (AID 2282965). The note with it: HepG2 TCF/beta-catenin cis-reporter transcription, actives raise or lower the signal. In short, it runs like this:
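HepG2 cells transiently transfected with multiple cis-promoter-regulated reporter transcription units, so endogenous transcription factor activity is measured. Reporter mRNA read 24 hours after dosing by RT-PCR, fluorescent labelling and capillary electrophoresis; bidirectional fitting against DMSO.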

A short description of experiment [9]: ATG_TAL_CIS: Attagene CIS-FACTORIAL HepG2 Assay for human TAL Basal Promoter (AID 2282966).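 Also: background control endpoint measuring basal TAL promoter reporter mRNA not a specific factor.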 The following applies: HepG2 Attagene cis-factorial TAL promoter reporter; actives raise or lower the signal. In short, it runs like this: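 Background-control endpoint: basal TAL promoter reporter transcripts in transiently transfected HepG2, measured 24 h after dosing. Read-out by RT-PCR with fluorescent primer extension and capillary electrophoresis; gain or loss of signal fitted relative to DMSO.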

The nature of experiment [10]: ATG_TGFb_CIS: Attagene CIS-FACTORIAL HepG2 Assay for human Transforming Growth Factor (TGF) (AID 2282967). The following applies: HepG2 Attagene CIS TGFb reporter, mRNA transcription; actives raise or lower the signal. In short, it runs like this: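 After a 24-hour incubation with compound, transfected HepG2 cells were lysed for RNA; reporter cDNA was amplified, fluorescently end-labeled and separated by CE. DMSO served as baseline for bidirectional fits.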

Experiment [11] can be described thus: ATG_VDRE_CIS: Attagene CIS-FACTORIAL HepG2 Assay for human Vitamin D Receptor Element (VDRE) (AID 2282968). The note with it: HepG2 VDRE cis-reporter transcription, actives raise or lower the signal. In short, it runs like this:
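Transfected HepG2 reporter cells, chemical treatment 24 h. RNA isolated, cDNA amplified with reporter-specific primers, products analysed by capillary electrophoresis. Endpoint fitted in both directions versus DMSO.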

Experiment [12] deals with Estrogen receptor (Homo sapiens) (UniProt P03372). The experiment is described as follows: ATG_ERa_TRANS: Attagene TRANS-FACTORIAL HepG2 Assay for human Estrogen Receptor alpha (ERa) (AID 2282970; active = hit-call score of the fitted dose curve at least 0.9, where 1 is the maximum). The following applies: HepG2 Attagene TRANS ERa GAL4 reporter, mRNA. In short, it runs like this:
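Reporter transcripts were measured 24 h after dosing by RT-PCR with fluorescent primer extension and capillary electrophoresis. The system is transiently transfected HepG2 expressing exogenous NR-Gal4 chimeras driving GAL4-UAS reporters; DMSO is the baseline.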

Experiment [13] concerns the target X-box-binding protein 1 (Homo sapiens) (UniProt P17861). Description: ATG_Xbp1_CIS: Attagene CIS-FACTORIAL HepG2 Assay for human X-box Binding Protein 1 (XBP1) (AID 2282972). The note with it: HepG2 XBP1 cis-element reporter, Attagene multiplex; actives raise or lower the signal. In short, it runs like this: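 Changes in reporter transcript abundance, read by RT-PCR and capillary electrophoresis, reflect endogenous transcription factor activity. Transfected HepG2 cells received compound for 24 hours; DMSO defined baseline for bidirectional analysis.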

The nature of experiment [14]: ATG_GAL4_TRANS: Attagene TRANS-FACTORIAL HepG2 Assay for GAL4 (Internal Marker) (AID 2282976; active = hit-call score of the fitted dose curve at least 0.9, where 1 is the maximum). The following applies: HepG2 Attagene TRANS GAL4 internal marker reporter. In short, it runs like this: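 In transfected human HepG2 liver cells dosed 24 h, GAL4 reporter mRNA serves as a baseline marker. Detection by RT-PCR with fluorescent capillary electrophoresis, activity fitted upward relative to DMSO.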

Experiment [15] addresses Estrogen-related receptor gamma (Homo sapiens) (UniProt P62508). The experiment is described as follows: ATG_ERRg_TRANS: Attagene TRANS-FACTORIAL HepG2 Assay for human Estrogen-Related Receptor gamma (ERRg) (AID 2282977; active = hit-call score of the fitted dose curve at least 0.9, where 1 is the maximum;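 also: hits increase reporter signal over DMSO so potencies reflect activators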). The note with it: HepG2 Attagene TRANS reporter, ERRg transactivation. In short, it runs like this: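 Readout: fluorescent reporter-mRNA fragments resolved by capillary electrophoresis after RT-PCR and HpaI cut. Cells: transiently transfected HepG2 carrying GAL4-UAS reporters driven by exogenous NR-Gal4 chimeras, dosed 24 h. Activity fitted upward relative to DMSO baseline.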

Experiment [16] is described as follows: ATG_M_19_TRANS: Attagene TRANS-FACTORIAL HepG2 Assay for M19 Transcription Factor (Internal Marker) (AID 2282974; active = hit-call score of the fitted dose curve at least 0.9, where 1 is the maximum). The following applies: HepG2 Attagene TRANS-FACTORIAL M19 internal marker reporter. In short, it runs like this:
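Gain-of-signal in reporter mRNA, relative to DMSO, was scored from capillary electrophoresis fluorescence. HepG2 cells carried transiently transfected multiple reporter transcription units and were incubated with test chemicals for 24 h.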

For experiment [17], the target named is Transcription factor Sp1 (Homo sapiens) (UniProt P08047). The experiment is described as follows: ATG_Sp1_CIS: Attagene CIS-FACTORIAL HepG2 Assay for human Specificity Protein 1 (Sp1) (AID 2282961). The note with it: HepG2 Sp1 cis-reporter transcription, actives raise or lower the signal. In short, it runs like this: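 After transient transfection of HepG2 cells with cis-promoter reporter units and 24 h chemical treatment, reporter transcripts were quantified by RT-PCR and capillary electrophoresis fluorescence. Gain- and loss-of-signal fitted against DMSO.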
Chain of Transcription factor Sp1 (Homo sapiens) (P08047 whole entry, looked up): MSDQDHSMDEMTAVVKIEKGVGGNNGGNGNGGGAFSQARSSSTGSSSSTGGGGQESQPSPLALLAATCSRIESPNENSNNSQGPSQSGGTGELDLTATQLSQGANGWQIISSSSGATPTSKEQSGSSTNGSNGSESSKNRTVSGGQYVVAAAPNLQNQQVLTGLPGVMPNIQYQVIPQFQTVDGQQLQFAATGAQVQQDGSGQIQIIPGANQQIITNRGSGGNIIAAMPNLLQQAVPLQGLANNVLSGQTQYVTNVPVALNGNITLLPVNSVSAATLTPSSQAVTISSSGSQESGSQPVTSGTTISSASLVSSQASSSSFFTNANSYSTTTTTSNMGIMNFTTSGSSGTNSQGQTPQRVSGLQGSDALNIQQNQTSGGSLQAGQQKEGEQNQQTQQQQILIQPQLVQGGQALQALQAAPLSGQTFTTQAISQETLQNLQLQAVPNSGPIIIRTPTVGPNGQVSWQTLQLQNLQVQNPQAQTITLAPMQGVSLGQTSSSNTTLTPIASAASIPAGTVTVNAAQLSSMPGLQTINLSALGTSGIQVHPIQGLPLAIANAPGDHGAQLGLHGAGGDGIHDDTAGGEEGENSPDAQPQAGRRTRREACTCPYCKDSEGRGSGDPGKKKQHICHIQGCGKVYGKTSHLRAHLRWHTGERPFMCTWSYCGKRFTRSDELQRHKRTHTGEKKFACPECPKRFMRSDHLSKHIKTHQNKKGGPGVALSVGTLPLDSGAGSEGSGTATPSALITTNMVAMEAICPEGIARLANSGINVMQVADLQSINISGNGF

For experiment [18], the target named is Nuclear receptor subfamily 1 group I member 3 (Homo sapiens) (UniProt Q14994). Description: ATG_CAR_TRANS: Attagene TRANS-FACTORIAL HepG2 Assay for human Constitutive Androstane Receptor (CAR) (AID 2282969; active = hit-call score of the fitted dose curve at least 0.9, where 1 is the maximum;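 also: activators raise reporter mRNA above DMSO so AC50 marks induction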). The following applies: HepG2 Attagene TRANS-FACTORIAL CAR reporter. In short, it runs like this: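 Steps: transient transfection of HepG2 with multiple GAL4-UAS reporter units; 24 h compound incubation; RNA isolation, RT-PCR, 6-FAM primer extension, HpaI digest; capillary electrophoresis. Gain-of-signal relative to DMSO negative control.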
Chain of Nuclear receptor subfamily 1 group I member 3 (Homo sapiens) (Q14994 whole entry, looked up, the tested form may be a part): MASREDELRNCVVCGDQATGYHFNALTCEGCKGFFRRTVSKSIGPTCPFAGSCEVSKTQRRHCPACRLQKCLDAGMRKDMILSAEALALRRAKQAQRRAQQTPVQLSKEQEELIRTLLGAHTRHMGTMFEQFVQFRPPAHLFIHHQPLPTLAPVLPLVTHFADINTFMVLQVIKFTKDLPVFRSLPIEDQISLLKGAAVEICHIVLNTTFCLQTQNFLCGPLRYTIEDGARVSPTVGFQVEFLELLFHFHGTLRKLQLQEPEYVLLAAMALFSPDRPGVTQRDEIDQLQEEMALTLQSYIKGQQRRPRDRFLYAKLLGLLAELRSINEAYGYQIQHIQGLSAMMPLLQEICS

Chain of Estrogen receptor (Homo sapiens) (P03372 whole entry, looked up, the tested form may be a part): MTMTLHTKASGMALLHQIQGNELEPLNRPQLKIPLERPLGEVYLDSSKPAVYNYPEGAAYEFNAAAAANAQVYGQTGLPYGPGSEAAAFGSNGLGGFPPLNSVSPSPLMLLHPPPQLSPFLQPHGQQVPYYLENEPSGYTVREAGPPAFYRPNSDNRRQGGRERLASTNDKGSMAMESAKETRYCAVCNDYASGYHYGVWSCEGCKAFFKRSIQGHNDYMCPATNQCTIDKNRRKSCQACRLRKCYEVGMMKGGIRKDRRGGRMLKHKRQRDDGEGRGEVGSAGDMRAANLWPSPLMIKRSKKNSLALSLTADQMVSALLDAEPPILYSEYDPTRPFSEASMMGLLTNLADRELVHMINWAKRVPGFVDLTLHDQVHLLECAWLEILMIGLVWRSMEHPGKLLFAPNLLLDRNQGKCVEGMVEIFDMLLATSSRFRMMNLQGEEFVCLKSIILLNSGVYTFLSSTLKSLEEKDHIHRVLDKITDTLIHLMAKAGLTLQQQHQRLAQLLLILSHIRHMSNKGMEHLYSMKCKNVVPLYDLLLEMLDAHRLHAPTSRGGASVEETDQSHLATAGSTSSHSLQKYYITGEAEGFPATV
Chain of Signal transducer and activator of transcription 3 (Homo sapiens) (P40763 whole entry, looked up): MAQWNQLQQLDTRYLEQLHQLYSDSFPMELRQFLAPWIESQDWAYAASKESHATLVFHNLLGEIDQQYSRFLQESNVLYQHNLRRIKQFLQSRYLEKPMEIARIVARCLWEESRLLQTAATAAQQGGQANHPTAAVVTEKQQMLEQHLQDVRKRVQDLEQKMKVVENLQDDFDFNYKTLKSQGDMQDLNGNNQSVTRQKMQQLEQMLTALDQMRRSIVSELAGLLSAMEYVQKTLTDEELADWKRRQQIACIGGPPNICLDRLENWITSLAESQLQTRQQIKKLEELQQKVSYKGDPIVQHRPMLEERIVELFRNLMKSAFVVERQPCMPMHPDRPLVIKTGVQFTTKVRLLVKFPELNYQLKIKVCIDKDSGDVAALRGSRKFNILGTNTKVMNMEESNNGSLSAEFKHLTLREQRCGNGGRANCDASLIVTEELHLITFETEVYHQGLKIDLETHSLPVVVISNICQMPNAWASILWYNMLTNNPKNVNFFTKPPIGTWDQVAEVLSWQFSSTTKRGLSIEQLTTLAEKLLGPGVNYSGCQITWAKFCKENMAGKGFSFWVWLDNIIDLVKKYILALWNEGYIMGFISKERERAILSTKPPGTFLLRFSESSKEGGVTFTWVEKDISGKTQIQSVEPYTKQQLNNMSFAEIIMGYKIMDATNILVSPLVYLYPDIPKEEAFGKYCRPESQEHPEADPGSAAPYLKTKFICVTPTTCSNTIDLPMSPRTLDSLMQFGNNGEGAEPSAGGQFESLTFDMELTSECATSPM
Chain of Paired box protein Pax-6 (Homo sapiens) (P26367 whole entry, looked up): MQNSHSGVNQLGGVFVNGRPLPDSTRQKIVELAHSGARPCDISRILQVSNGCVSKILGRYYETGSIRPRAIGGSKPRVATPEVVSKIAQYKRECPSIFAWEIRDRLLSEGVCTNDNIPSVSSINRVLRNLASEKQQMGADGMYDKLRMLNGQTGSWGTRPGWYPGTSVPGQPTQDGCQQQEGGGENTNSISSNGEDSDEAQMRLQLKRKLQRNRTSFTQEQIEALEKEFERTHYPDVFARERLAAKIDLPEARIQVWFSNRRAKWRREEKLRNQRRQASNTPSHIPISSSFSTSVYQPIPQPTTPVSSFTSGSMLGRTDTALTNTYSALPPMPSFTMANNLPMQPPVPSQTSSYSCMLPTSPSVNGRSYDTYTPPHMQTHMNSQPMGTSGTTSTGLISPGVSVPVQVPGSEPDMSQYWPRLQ
Chain of X-box-binding protein 1 (Homo sapiens) (P17861 whole entry, looked up): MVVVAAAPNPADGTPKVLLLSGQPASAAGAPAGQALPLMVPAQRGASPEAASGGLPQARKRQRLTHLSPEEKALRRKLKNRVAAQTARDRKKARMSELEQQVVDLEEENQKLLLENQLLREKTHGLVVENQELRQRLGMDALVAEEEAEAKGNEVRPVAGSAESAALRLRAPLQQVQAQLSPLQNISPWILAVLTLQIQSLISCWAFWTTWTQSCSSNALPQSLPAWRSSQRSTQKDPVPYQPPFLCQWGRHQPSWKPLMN
Chain of Estrogen-related receptor gamma (Homo sapiens) (P62508 whole entry, looked up, the tested form may be a part): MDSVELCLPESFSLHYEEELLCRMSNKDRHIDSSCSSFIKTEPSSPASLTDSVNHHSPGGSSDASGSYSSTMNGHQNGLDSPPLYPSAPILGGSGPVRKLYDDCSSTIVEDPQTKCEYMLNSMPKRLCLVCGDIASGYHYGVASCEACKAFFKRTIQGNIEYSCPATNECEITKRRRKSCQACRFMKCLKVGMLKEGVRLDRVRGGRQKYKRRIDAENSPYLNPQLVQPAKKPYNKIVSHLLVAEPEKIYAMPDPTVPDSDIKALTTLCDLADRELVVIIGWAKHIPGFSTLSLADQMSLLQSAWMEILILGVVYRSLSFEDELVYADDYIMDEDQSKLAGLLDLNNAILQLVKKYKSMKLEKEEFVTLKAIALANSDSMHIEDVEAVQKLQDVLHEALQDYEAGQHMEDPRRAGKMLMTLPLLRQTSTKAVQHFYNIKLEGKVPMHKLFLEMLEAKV

The AC50 is the concentration giving half of the maximal activity seen. As for `COc1ccc2sc(C(=O)Nc3nnn[nH]3)c(OC(C)C)c2c1`, the concentration at half-maximal activity (AC50) in experiment [1] was 129 µM (active); in [2], 12.3 µM (active); in experiment [3] it was 149 µM (active); in [5] it was 39.7 µM (active); in experiment [7], 70.7 µM (active); in experiment [9], 130 µM (active). In addition, the AC50 in [11] is 157 µM (active); in experiment [12] it was 59.3 µM (active); in experiment [13] it was 156 µM (active). Moreover, the result in experiment [4], in [6], in [8], in [10], in experiment [14] and in experiment [15] was inactive.
As to `O=C1OC(=O)C2C3C=CC(C3)C12` (centres undefined), the result in experiment [1], in [2], in experiment [3], in experiment [4], in experiment [5] and in experiment [6] was inactive. The compound was classed as inactive in experiment [7], in experiment [8], in experiment [9], in experiment [10], in experiment [11] and in [13]. The compound was classed as inactive in experiment [16].
With `CC(C)=CCCC(C)=CC=O`, the compound was called inactive in experiment [1], in [2], in experiment [3], in experiment [5], in experiment [6] and in experiment [7]. The result in experiment [9], in [10], in experiment [12] and in experiment [13] was inactive. For the same compound, the AC50 was 167 µM (active) in [4], 157 µM (active) in experiment [8] and 22.2 µM (active) in [11].
As to `O=C(O)CCN(C1(C(=O)NO)CCCC1)S(=O)(=O)c1ccc(Oc2ccc(F)cc2)cc1`, the outcome in experiment [1], in experiment [2], in experiment [4], in [17], in experiment [5] and in [6] was inactive. Also, the compound was called inactive in [7], in [8], in experiment [9], in [10], in experiment [11] and in experiment [18]. The call in experiment [13] and in experiment [16] was inactive.
For the compound `C=CC(=C)CCC=C(C)C`, the compound was classed as inactive in [1], in experiment [3], in [4], in experiment [17], in experiment [5] and in [6]. Also, the result in experiment [7], in experiment [8], in experiment [9], in experiment [10], in experiment [11] and in experiment [18] was inactive. Moreover, the result in experiment [12] and in experiment [13] was inactive.
